# mHTT-CaM PPI inh – mutant huntingtin-calmodulin interaction inhibitors – biochemical, AlphaScreen, primary screen. P42858. AlphaScreen His-mHTT/GST-CaM binding, luminescence. inhibition, % at 15 µM. actives 3.6% (n = 190,000). AID 1671202, 2021;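 further: 0% = both proteins with DMSO and 100% = one protein alone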
# Target sequence (P42858 whole entry, looked up, stated change not applied): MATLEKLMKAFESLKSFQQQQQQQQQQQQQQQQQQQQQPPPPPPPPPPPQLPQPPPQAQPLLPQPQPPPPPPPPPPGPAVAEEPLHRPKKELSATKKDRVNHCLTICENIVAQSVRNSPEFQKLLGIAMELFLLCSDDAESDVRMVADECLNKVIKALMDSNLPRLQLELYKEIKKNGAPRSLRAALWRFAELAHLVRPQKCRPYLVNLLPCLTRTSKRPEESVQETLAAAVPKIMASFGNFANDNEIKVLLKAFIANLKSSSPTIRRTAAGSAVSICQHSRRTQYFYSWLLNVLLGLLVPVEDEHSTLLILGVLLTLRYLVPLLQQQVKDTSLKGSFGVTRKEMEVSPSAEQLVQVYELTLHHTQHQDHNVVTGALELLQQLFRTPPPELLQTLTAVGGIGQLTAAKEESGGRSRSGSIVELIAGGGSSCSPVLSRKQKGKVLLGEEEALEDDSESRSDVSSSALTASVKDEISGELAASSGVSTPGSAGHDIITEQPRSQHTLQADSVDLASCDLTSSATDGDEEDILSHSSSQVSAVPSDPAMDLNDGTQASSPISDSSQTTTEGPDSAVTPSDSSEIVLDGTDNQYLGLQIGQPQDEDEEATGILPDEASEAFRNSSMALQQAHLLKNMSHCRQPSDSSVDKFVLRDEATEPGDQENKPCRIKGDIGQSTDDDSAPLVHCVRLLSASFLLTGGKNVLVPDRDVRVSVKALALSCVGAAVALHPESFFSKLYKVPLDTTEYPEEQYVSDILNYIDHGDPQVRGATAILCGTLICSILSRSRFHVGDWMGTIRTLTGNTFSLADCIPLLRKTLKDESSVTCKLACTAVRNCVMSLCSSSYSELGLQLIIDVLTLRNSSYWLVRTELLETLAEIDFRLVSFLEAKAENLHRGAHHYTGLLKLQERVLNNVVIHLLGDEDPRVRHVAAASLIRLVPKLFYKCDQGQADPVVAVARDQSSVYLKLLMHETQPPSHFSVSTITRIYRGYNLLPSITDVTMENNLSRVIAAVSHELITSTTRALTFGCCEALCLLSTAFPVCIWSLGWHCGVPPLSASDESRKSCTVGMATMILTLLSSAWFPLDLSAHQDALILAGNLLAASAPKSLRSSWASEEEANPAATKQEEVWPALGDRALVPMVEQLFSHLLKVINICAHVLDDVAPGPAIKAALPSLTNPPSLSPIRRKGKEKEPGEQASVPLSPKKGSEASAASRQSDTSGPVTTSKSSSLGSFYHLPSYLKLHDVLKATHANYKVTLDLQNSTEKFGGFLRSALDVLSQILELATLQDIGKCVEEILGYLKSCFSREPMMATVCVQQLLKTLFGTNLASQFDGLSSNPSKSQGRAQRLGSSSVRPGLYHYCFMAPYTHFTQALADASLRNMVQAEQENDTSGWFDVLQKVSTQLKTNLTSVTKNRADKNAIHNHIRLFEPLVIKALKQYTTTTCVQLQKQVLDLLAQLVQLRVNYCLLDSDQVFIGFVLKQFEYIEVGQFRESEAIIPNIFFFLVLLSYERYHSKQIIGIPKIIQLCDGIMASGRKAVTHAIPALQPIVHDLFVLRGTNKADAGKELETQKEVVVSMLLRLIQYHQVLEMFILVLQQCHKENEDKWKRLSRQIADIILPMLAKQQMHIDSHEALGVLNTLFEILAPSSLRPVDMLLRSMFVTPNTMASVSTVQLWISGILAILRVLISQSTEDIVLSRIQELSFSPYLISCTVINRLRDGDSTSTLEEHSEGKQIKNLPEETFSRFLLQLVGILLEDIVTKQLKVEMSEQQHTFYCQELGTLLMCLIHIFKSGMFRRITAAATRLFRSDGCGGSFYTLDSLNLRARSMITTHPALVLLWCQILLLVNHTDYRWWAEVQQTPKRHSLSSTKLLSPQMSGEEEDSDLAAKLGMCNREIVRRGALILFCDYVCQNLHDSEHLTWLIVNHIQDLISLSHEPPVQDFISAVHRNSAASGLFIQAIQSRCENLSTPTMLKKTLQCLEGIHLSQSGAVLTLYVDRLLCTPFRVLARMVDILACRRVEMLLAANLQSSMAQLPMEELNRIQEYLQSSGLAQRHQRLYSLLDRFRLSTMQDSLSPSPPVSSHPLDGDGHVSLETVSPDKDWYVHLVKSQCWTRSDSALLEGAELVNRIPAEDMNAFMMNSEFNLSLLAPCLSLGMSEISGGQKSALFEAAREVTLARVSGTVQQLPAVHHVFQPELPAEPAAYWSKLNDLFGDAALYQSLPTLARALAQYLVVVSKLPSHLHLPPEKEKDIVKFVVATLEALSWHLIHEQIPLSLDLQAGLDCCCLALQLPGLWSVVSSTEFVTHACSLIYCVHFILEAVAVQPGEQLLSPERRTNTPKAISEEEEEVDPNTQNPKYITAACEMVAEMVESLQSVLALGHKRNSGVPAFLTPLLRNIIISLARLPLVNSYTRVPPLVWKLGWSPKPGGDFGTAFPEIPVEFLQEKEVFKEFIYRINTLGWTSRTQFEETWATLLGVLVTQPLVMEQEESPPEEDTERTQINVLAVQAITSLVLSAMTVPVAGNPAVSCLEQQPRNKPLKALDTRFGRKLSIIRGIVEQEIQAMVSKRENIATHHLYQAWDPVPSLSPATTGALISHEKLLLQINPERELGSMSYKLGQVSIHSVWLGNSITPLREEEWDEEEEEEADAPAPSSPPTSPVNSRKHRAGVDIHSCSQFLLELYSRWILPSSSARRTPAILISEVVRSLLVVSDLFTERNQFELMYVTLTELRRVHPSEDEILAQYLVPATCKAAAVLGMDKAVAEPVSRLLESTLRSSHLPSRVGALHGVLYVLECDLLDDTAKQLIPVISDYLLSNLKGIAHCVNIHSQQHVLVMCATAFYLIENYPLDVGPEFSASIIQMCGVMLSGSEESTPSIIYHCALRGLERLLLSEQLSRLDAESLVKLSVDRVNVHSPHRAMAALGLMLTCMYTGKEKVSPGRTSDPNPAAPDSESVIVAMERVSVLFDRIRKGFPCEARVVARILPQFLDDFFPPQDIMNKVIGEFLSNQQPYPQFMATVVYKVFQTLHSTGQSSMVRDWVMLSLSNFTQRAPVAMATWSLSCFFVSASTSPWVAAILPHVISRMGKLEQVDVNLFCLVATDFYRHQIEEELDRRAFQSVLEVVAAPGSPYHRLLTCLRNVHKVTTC
# Pf apPOL block – Pf-apPOL inhibitors, biochemical, fluorescence; inhibition, % at 10 µM; actives 0.25% (n = 210,000); Recombinant Pf-apPOL, molecular beacon fluorescence, 1.5 h
# Active calls of the source: *; nt = no result given. In the library only some 3.5% were active in any assay of this set; here they are far more common. No stated cut-off is given here; in the data, active means inhibition above about 50%; inactive means the rest.
SMILES,mHTT-CaM PPI inh,Pf apPOL block
COc1ccccc1NC(=O)Nc1cccc2cccnc12,-3.8,-4.2
O=C(CN1C(=O)C(=O)c2ccccc21)c1ccc(Cl)cc1,0.2,-9.6
O=C1CSC(c2ccc(OC(F)F)cc2)N1c1ccccc1 (stereo not drawn),-7.0,-1.1
CCN1c2cc(C)ccc2-n2cccc2C12CCN(C(=O)Nc1ccc(OC)cc1)CC2,56.1*,-1.2
COCCN1COc2ccc3c(=O)c(-c4ccc(OC)c(OC)c4)coc3c2C1,-1.7,-4.8
Cc1ccnc(N2CCCC(C(=O)N3CCN(c4cc(Cl)ccc4C)CC3)C2)n1 (stereo not drawn),90.4*,-5.1
COc1ccc([C@H]2C=C3CNS(=O)(=O)[C@H]3C[C@H]2OC(=O)c2ccc(C(F)(F)F)cc2)cc1,99.8*,-9.8
Cc1cccc(C(=O)N2CCc3cn(C)c4cccc(c34)C2)c1,19.0,-6.9
N#CC1=C(N)OC2=C(C(=O)CCC2)C1c1cc2c(cc1[N+](=O)[O-])OCO2 (stereo not drawn),90.3*,-0.1
Cn1c(-c2ccccn2)nn(CCNC(=O)c2ccccc2C(F)(F)F)c1=O,-5.1,-5.6
O=[N+]([O-])c1cc2c(cc1C=Nc1ccc(O)c(-c3nc4ccccc4[nH]3)c1)OCO2,65.0*,4.3
COc1ccc(C2/C=C\CN(C(=O)OCc3ccccc3)CC(=O)N2Cc2ccc(F)cc2)cc1 (stereo not drawn),91.6*,-4.9
CCc1ccc(S(=O)(=O)N2CCC(CN3CCCCCC3)CC2)cc1,99.7*,2.1
O=C(Nc1ccc2oc(-c3ccccc3Cl)nc2c1)c1ccccc1F,-6.0,-0.9
CC(C)c1nnc(NC(=O)C(Br)C(C)C)s1 (stereo not drawn),-5.0,-0.5
CC(C(=O)N1CCC(c2cc(N)on2)CC1)c1ccccc1 (stereo not drawn),-4.0,2.7
Cc1cc2oc(=O)cc(-c3cc4ccccc4o3)c2cc1O,5.5,3.3
Cc1ccc(N2CCC(NC(=O)Cc3ccsc3)C2=O)cc1 (stereo not drawn),2.4,5.8
CCC(=O)NC(c1ccccc1Cl)c1cc(Cl)c2cccnc2c1O (stereo not drawn),100.0*,6.5
CC(C)n1c(=O)c(N2CCN(C(=O)c3cc(-c4ccccc4)n[nH]3)CC2)nc2ccncc21,50.3*,3.9
O=C(NC(NCc1ccccc1)C(Cl)(Cl)Cl)c1cccc([N+](=O)[O-])c1 (stereo not drawn),20.0,-0.5
CC(C)NCC(O)COc1ccc(C23CC4CC(CC(C4)C2)C3)cc1 (stereo not drawn),100.3*,-4.8
COc1ccccc1CN1CCCN(C)CC1,-7.4,-4.0
COc1cc(C=Nc2ccc(Cl)c(Cl)c2)ccc1O,2.0,2.6
COc1ccccc1C(=O)N1CCc2c(c(C(=O)NCc3ccc(Cl)cc3)nn2C)C1,80.0*,4.1
SMILES,mHTT-CaM PPI inh,Pf apPOL block
O=C1CCCC(=O)N1c1ccc(N2CCCC(CO)C2)c([N+](=O)[O-])c1 (stereo not drawn),2.0,-10.5
O=C(CC(c1ccccc1)c1cc(Br)ccc1O)N1CCOCC1 (stereo not drawn),11.0,0.4
O=C1C(=O)N(Cc2ccc(Cl)c(Cl)c2)c2ccc(Br)cc21,100.0*,2.4
Cn1cnnc1C1CCCN(Cc2ccc(Br)s2)C1 (stereo not drawn),23.1,2.7
O=C1CCCC2=C1C(c1cccs1)C1=C(N2)c2ccccc2C1=O (stereo not drawn),31.0,1.5
N#C/C(=C\c1ccco1)c1nc(-c2ccccc2)cs1,-10.1,-2.7
O=C(CCS(=O)(=O)c1cccc2nsnc12)NCCc1ccccc1Cl,4.0,0.6
COc1cccc(C2C=C(c3ccc(F)cc3)Nc3ncnn32)c1OC(F)F (stereo not drawn),73.0*,-4.9
COc1ccc(C2Oc3ccccc3C3CC(c4ccc(C)o4)=NN32)cc1 (stereo not drawn),60.0*,-7.4
Cc1ccc(S(=O)(=O)CC(SC#N)c2ccccc2)cc1 (stereo not drawn),-12.0,-4.7
Cc1ccc(NC(=O)Cc2nc(-c3ccccn3)n[nH]2)cc1F,69.1*,-12.1
Cc1cc(C)cc(C(=O)N2CCC3(CC2)NC(=O)c2cc(F)ccc2N3C)c1,-0.8,-3.8
COCCc1nc(C2CCCN(Cc3ccccn3)C2)n[nH]1 (stereo not drawn),89.0*,-22.5
COc1ccccc1CNC(=O)CSc1ccc(-c2cccnc2)nn1,-15.2,-2.6
COc1ccc2c(c1)C1C=CCC1C(c1ccc([N+](=O)[O-])cc1)N2 (stereo not drawn),94.9*,3.9
Cc1c(C(=O)NCc2ccc(F)cc2)oc2ccc(S(=O)(=O)N3CCCCCC3)cc12,-2.0,51.6*
Cn1c(SCC(=O)n2c3c(c4ccccc42)CCCC3)nnc1-c1ccc(N)cc1,16.1,-3.2
Cc1ncn(CC(=O)Nc2ccccc2Cl)c(=O)c1C,-6.0,-1.6
COc1ccc(OCC(=O)N2CCc3c(c(C(=O)NCc4cccc(C)c4)nn3C)C2)cc1,70.5*,-5.8
Cc1sc2ncnc(SCC(=O)Nc3ccc(S(N)(=O)=O)cc3)c2c1C,-6.8,-2.8
CCC(C(=O)N1CCC(CCOC)CC1)c1ccccc1 (stereo not drawn),-4.8,-1.8
CC1=CC(=O)C(Br)=CC1=NS(=O)(=O)c1ccc(C)cc1,64.0*,-8.7
O=S1(=O)c2ccc(Br)cc2O[C@H]2CCN1C2,-14.0,-1.4
COc1ccccc1CN1COc2ccc3c(c2C1)OC(=Cc1cc(OC)c(OC)c(OC)c1)C3=O,8.0,-17.2
Clc1ccc(C2CC(c3ccccc3)Nc3ncnn32)cc1 (stereo not drawn),11.3,-3.8
SMILES,mHTT-CaM PPI inh,Pf apPOL block
O=C(c1ccc(F)cc1)N1CCN(C(C(=O)N2CCCC2)C2CCCC2)CC1 (stereo not drawn),-1.5,-0.1
COc1cccc(C2C3=C(CC(C)(C)CC3=O)NC3=C2C(=O)c2ccccc23)c1 (stereo not drawn),58.0*,0.9
COc1ccccc1CNC(=O)c1cnn2c(C)c(Cc3cccc(Br)c3)c(C)nc12,6.0,-10.6
CS(=O)(=O)c1ccc(N2CC(c3nnc(NC(=O)c4cccs4)o3)CC2=O)cc1 (stereo not drawn),52.7*,0.0
Cc1cc(O)c(CN2CCCCC2)c2c1C(=O)C(=Cc1cc3ccccc3o1)O2,-4.3,-5.4
O=C1CCC(=O)N1c1nc2n(n1)C(c1ccccc1)C=C(c1ccc(Cl)cc1)N2 (stereo not drawn),77.0*,9.5
Cc1cc(C2C(C#N)=C(N)N(c3ccccc3)C3=C2C(=O)CCC3)c(C)s1 (stereo not drawn),24.0,-1.9
CCOc1cc(/C=C2/C(=O)N(c3ccccc3)N=C2C)ccc1O,43.0,8.1
N#CSCC(=O)N1c2ccccc2Sc2ccc(C(F)(F)F)cc21,3.0,13.5
O=C1/C(=C/c2c[nH]c3ccccc23)Sc2ccccc21,13.0,-5.0
Oc1cccc2ccc(/C=C/c3cc4c(cc3Br)OCO4)nc12,72.0*,-8.5
CC(C)c1n[nH]c(C2CCCN2C(=O)c2ccc3c(c2)OCO3)n1 (stereo not drawn),-2.0,-0.9
COc1cccc(N2CCN(C(=O)c3ccc4c(c3)NC(=O)C3CCCCN43)CC2)c1 (stereo not drawn),29.9,2.2
O=C1/C(=C/c2ccc(-c3ccc([N+](=O)[O-])cc3)o2)C=C(c2ccccc2)N1c1cccnc1,65.0*,-1.9
COc1ccc(NC(=O)CSC2=NC3(CCCC3)N=C2c2cccc(F)c2)cc1OC,-2.6,-2.9
